# Paper PMC4336329 (PLoS ONE, 2015)
# The campaign covered roughly 310,000 compounds. About 14,000 (4.5%) showed an effect of 50% or more. Effects have a minus sign here. The sample holds strong results, similar compounds and a random draw of the others, so the mix is not that of the screen.
# Molecular target: human ether-à-go-go-related gene (hERG) potassium channel (human, UniProt Q12809)
# Assay: primary screen, population patch clamp on CHO cells stably expressing hERG; higher = less effect of the substance
# 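Further: peak tail current of the secondary pulse compared with the same well before compound.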
# human ether-à-go-go-related gene (hERG) potassium channel, sequence (Q12809 whole entry, looked up): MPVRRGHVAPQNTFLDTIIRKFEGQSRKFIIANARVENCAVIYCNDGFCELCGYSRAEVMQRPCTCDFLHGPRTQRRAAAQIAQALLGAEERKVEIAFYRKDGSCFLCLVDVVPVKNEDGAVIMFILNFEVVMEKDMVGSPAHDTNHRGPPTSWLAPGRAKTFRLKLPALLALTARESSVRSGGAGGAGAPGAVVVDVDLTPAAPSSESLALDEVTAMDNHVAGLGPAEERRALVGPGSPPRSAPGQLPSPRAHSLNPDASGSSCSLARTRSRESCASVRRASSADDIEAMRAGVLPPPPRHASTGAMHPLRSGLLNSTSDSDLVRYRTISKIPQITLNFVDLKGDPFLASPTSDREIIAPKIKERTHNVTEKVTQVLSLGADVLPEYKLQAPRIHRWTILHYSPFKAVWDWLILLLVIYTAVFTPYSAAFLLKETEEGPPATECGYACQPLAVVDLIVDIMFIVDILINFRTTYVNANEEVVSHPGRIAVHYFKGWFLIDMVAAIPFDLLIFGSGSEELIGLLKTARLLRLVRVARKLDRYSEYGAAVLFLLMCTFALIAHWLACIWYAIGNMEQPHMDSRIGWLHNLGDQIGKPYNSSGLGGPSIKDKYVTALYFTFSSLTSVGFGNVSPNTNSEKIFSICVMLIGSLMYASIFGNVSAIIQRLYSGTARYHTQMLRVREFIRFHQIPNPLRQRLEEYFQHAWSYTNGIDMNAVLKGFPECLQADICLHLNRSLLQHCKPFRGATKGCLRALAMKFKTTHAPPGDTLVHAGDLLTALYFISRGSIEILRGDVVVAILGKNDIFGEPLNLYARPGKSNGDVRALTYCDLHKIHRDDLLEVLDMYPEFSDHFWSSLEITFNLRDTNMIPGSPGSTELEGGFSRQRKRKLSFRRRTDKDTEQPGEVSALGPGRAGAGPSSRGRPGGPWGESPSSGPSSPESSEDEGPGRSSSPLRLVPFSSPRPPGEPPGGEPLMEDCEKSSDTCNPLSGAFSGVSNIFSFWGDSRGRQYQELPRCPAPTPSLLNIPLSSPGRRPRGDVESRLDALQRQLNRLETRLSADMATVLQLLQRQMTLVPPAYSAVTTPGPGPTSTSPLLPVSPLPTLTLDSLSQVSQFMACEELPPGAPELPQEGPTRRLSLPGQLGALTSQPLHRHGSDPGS
row,SMILES,"hERG current change (%, negative = inhibition) at 10uM"
1,CC1=CC(C)(C)NC(=S)N1c1cc(C)cc(C)c1,10.5%
2,O=C1NC(=O)/C(=C\c2cn(CC(=O)N3CCOCC3)c3ccccc23)S1,11.7%
3,COc1ccc(Nc2cc(C)c3ccc(O)cc3n2)cc1,-58.4%
4,Cc1cnc(C(=O)Nc2cc(S(=O)(=O)N3CCOCC3)ccc2N2CCN(C)CC2)cn1,-18.6%
5,COC(=O)C(NS(=O)(=O)c1ccc(NC(C)=O)cc1)C(C)C (stereo not shown),-0.58%
6,OCCC1CN(Cc2cccn2-c2cccnc2)CCN1Cc1ccc(F)cc1 (stereo not shown),-56.9%
7,CN(C(=O)/C=C/c1ccc(F)cc1)C1CCCCC1,-22.6%
8,COc1ccc(OCCN2CCN(C(=O)c3ccc(OC)cc3)CC2)cc1,-87.2%
9,O=C(COC(=O)Cc1cccc(C(F)(F)F)c1)NCC1CCCO1 (stereo not shown),1.46%
10,CCN1CCN(CC(=O)Nc2ccc(Cl)c(Cl)c2)C(=O)C1=O,-5.76%
11,CC(=O)Nc1ccc(S(=O)(=O)N2CCC(C(=O)NCc3ccco3)CC2)cc1,0.324%
12,CC(C)(C)OC(=O)c1c(N)n(Cc2ccco2)c2nc3ccccc3nc12,-5.55%
13,CS(=O)(=O)N1CCN(c2ccccc2NC(=O)c2ccc(Br)o2)CC1,-36.3%
14,O=C(CNC(=O)c1ccccc1)NCCc1ccc(O)c(O)c1,1.15%
15,COc1ccc(/C=C(\NC(=O)c2ccco2)C(=O)NCCc2nc3ccccc3[nH]2)cc1,-42.6%
16,COCCCNC(=O)C(=O)N/N=C/c1ccc(OCC(=O)Nc2cccc(Cl)c2C)c(OC)c1,-0.6%
17,COc1ccc(C(=O)c2ccccc2Cl)cc1,-34.5%
18,CSc1ccc(/C=C/C(=O)NC23CC4CC(CC(C4)C2)C3)cc1,14.6%
19,CC(=O)N(Cc1ccco1)Cc1cc2cccc(C)c2n2nnnc12,-3.36%
20,COc1ccc(CC(O)CC2c3c(cc4c(c3OC)OCO4)CCN2C)cc1.Cl (stereo not shown),-78.9%

row,SMILES,"hERG current change (%, negative = inhibition) at 10uM"
1,Cc1cc(N)n(C2CCN(C)CC2)n1,1.99%
2,O=S(=O)(c1ccc(SCc2ccc(Cl)cc2)nc1)N1CCCC1,-8.21%
3,Cc1ccc(C)c(Cn2nnc3c(=O)[nH]c(C4CCCN(C(=O)c5ccco5)C4)nc32)c1 (stereo not shown),-38.3%
4,CCN(CCCNC(=O)C1CCC(=O)N1Cc1ccc(C)cc1)c1cccc(C)c1 (stereo not shown),-24.9%
5,O=C(NCc1ccc(F)cc1)C(=O)NCC1CCCN1S(=O)(=O)c1ccccc1 (stereo not shown),-38.2%
6,CC(C)CN(CCCNC(=O)CN1C(=O)COc2ccc(S(=O)(=O)N3CCC(C)CC3)cc21)CC(C)C,-2.94%
7,CCCOc1ccc(N2C(=O)CC(NCc3cccs3)C2=O)cc1 (stereo not shown),-18.6%
8,NC(=O)C1CCN(CC(=O)Nc2cc(Cl)ccc2Oc2ccccc2)CC1,-67%
9,O=[N+]([O-])c1ccc(N2CCN(C(=S)Nc3cccc(F)c3)CC2)cc1,-52%
10,C/C(Cn1nnc2ccccc21)=N\OC(=O)c1cc(F)c(F)cc1Cl,-80.5%
11,CCOC(=O)N1CCN(Cc2cn[nH]c2-c2cc3ccccc3o2)CC1,-34.4%
12,CC(C)C(=O)N/N=C/c1ccc(OCc2ccccc2)cc1,17.8%
13,Cc1ccc2c(c1)sc(=NC(=O)C1CC1)n2C,-4.01%
14,COc1ccc(OC)c(CCNC(=O)C2CCN(c3ncnc4c3nc3n4CCCCC3)CC2)c1,-0.169%
15,COc1ccc(Cl)cc1NC(=O)CN(C)C(=O)c1ccc2n[nH]nc2c1,-13.8%
16,O=C(NCCc1ccccc1)c1cnc2ccccn2c1=O,-12%
17,COC(=O)CS(=O)(=O)c1ccsc1C(=O)Nc1ccc(F)cc1,3.5%
18,CC(=O)c1ccc(OCCNS(=O)(=O)c2ccc(-n3cnnn3)cc2)cc1,-55.3%
19,Cc1nc2ncnn2c(C)c1CCC(=O)NC(C)CCc1ccco1 (stereo not shown),-8.57%
20,CCC(CC)NC(=O)COC(=O)c1ccc(OCC(=O)Nc2ccccc2OC)c(OC)c1,11.4%

row,SMILES,"hERG current change (%, negative = inhibition) at 10uM"
1,Oc1cccc2ccc(Nc3ccccn3)nc12,-53.6%
2,CCOc1ccc(S(=O)(=O)N2CCC(C(=O)NC3CCCCC3)CC2)cc1,18.3%
3,CCC1Nc2ncnc(N3CCN(c4ccccn4)CC3)c2N(Cc2ccc(Cl)cc2)C1=O.O=C(O)C(F)(F)F (stereo not shown),-73.8%
4,Cl.O.Oc1ccc2c3c1O[C@H]1c4[nH]c5ccccc5c4C[C@@]4(O)C(C2)N(CC2CC2)CC[C@]314,-55.4%
5,Cc1cccn2c(=O)c3cc(C(N)=S)c(=N)n(CCCOC(C)C)c3nc12,-78.2%
6,CCOP(=O)(OCC)C(O)c1ccc(OC)c(OC)c1 (stereo not shown),15.6%
7,Cc1c(N)c(C(C)(C)C)cc(C(C)(C)C)c1[N+](=O)[O-],0.751%
8,N#CC1(NC(=O)COC(=O)C23CC4CC(CC(O)(C4)C2)C3)CCCCC1,4.38%
9,CNC(=O)NC(=O)C(C)OC(=O)c1cc2c(s1)CCCCC2 (stereo not shown),-7.89%
10,CC(C)(C)[C@H]1CCC(=O)N([C@H](CSc2ccc(Br)cc2)Cc2ccccc2)CC1,4.84%
11,Br.Cn1c(=N)n(CC(=O)c2cccs2)c2ccccc21,-0.146%
12,Cc1cccc(CS(=O)(=O)Cc2ccc(C(=O)NCCCN3CCOCC3)o2)c1,-12.6%
13,COC(CN(C)C(=O)c1cn(C)c2ccc(S(=O)(=O)N(C)C3CCCCC3)cc2c1=O)OC,10.3%
14,CCN1CCN(c2ccc([N+](=O)[O-])c(Sc3nc4ccccc4[nH]3)c2)CC1,-60.4%
15,CCn1c(SCC(=O)N/N=C/c2ccccc2OCC(=O)O)nnc1-c1ccccc1,5.58%
16,Cl.Fc1ccccc1COc1ccc(Br)cc1CNCc1ccncc1,-70.2%
17,CC(C(=O)Nc1cccc(S(=O)(=O)N2CCOCC2)c1)N1CCN(c2ccc(F)cc2)CC1 (stereo not shown),-40.3%
18,O=c1[nH]c(N/N=C/c2cc3c(cc2[N+](=O)[O-])OCO3)nc2ccccc12,-0.00362%
